# Measurements taken from the supplement of paper PMC8728848.
# The entries come from a sample that favours the strongest signals as a whole.
# Assays:
# Assay in all cases: glycan array binding signal (z-score within array); higher = stronger binding
# Conditions in all cases: glycan notation: IUPAC condensed, linker removed
# GalNAc(a1-3)GalNAc = molecular target: GalNAc(a1-3)GalNAc
# How it was run: (§1)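 Arrays were curated from the Consortium for Functional Glycomics database, 3228 in total, and kept only where the protein sequence was available. Binding is expressed as a within-array Z-score. This score was averaged across arrays of the same protein sequence at different concentrations or buffers and across linkers, and negative values can be read as non-binding.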
# [1] = molecular target: GalNAc(b1-4)GlcNAc(b1-2)Man(a1-3)[GalNAc(b1-4)GlcNAc(b1-2)Man(a1-6)]Man(b1-4)GlcNAc(b1-4)GlcNAc
# How it was run: as §1
# [2] = molecular target: GalNAc(b1-4)GlcNAc(b1-3)GalNAc(b1-4)GlcNAc
# How it was run: as §1
# Glc(a1-6)Glc(a1-6)Glc = molecular target: Glc(a1-6)Glc(a1-6)Glc
# How it was run: as §1
# GlcA(b1-3)Gal = molecular target: GlcA(b1-3)Gal
# How it was run: as §1
# [3] = molecular target: GlcNAc(b1-2)Man(a1-3)[GlcNAc(b1-4)][GlcNAc(b1-2)Man(a1-6)]Man(b1-4)GlcNAc(b1-4)[Fuc(a1-6)]GlcNAc
# How it was run: as §1
# [4] = molecular target: GlcNAc(b1-3)Gal(b1-4)GlcNAc(b1-2)[GlcNAc(b1-3)Gal(b1-4)GlcNAc(b1-6)]Man(a1-6)[GlcNAc(b1-3)Gal(b1-4)GlcNAc(b1-2)Man(a1-3)]Man(b1-4)GlcNAc(b1-4)GlcNAc
# How it was run: as §1
# [5] = molecular target: GlcNAc(b1-3)Gal(b1-4)GlcNAc(b1-3)Gal(b1-4)GlcNAc(b1-2)Man(a1-3)[GlcNAc(b1-3)Gal(b1-4)GlcNAc(b1-3)Gal(b1-4)GlcNAc(b1-2)Man(a1-6)]Man(b1-4)GlcNAc(b1-4)[Fuc(a1-6)]GlcNAc
# How it was run: as §1
# [6] = molecular target: GlcNAc(b1-3)Gal(b1-4)GlcNAc(b1-3)Gal(b1-4)GlcNAc(b1-2)[GlcNAc(b1-3)Gal(b1-4)GlcNAc(b1-3)Gal(b1-4)GlcNAc(b1-6)]Man(a1-6)[GlcNAc(b1-3)Gal(b1-4)GlcNAc(b1-3)Gal(b1-4)GlcNAc(b1-2)Man(a1-3)]Man(b1-4)GlcNAc(b1-4)[Fuc(a1-6)]GlcNAc
# How it was run: as §1
# [7] = molecular target: GlcNAc(b1-3)Gal(b1-4)GlcNAc(b1-3)GalNAc
# How it was run: as §1
# [8] = molecular target: Kdn(a2-3)Gal(b1-4)[Fuc(a1-3)]GlcNAc
# How it was run: as §1
# [9] = molecular target: Man(a1-2)Man(a1-2)Man(a1-3)Man
# How it was run: as §1
# [10] = molecular target: Neu5Ac(a2-3)Gal(b1-3)GalNAc
# How it was run: as §1
# [11] = molecular target: Neu5Ac(a2-3)Gal(b1-3)GalNAc6S
# How it was run: as §1
# [12] = molecular target: Neu5Ac(a2-3)Gal(b1-3)GlcNAc(b1-6)GalNAc
# How it was run: as §1
# [13] = molecular target: Neu5Ac(a2-3)Gal(b1-3)[Fuc(a1-4)]GlcNAc(b1-3)Gal(b1-3)[Fuc(a1-4)]GlcNAc
# How it was run: as §1
# [14] = molecular target: Neu5Ac(a2-3)Gal(b1-3)[Neu5Ac(a2-6)]GlcNAc(b1-3)[Fuc(a1-3)[Gal(b1-4)]GlcNAc(b1-6)]Gal(b1-4)Glc
# How it was run: as §1
# [15] = molecular target: Neu5Ac(a2-3)Gal(b1-4)GlcNAc(b1-3)Gal(b1-4)GlcNAc(b1-3)[Neu5Ac(a2-3)Gal(b1-4)GlcNAc(b1-3)Gal(b1-4)GlcNAc(b1-6)]GalNAc
# How it was run: as §1
# [16] = molecular target: Neu5Ac(a2-3)Gal(b1-4)GlcNAc(b1-6)[Gal(b1-3)]GalNAc
# How it was run: as §1
# [17] = molecular target: Neu5Ac(a2-3)Gal(b1-4)[Fuc(a1-3)]GlcNAc(b1-3)Gal(b1-4)GlcNAc
# How it was run: as §1
# [18] = molecular target: Neu5Ac(a2-6)Gal(b1-4)GlcNAc(b1-2)Man(a1-3)[Neu5Ac(a2-6)Gal(b1-4)GlcNAc(b1-2)Man(a1-6)]Man(b1-4)GlcNAc(b1-4)[Fuc(a1-6)]GlcNAc
# How it was run: as §1
# [19] = molecular target: Neu5Ac(a2-6)Gal(b1-4)GlcNAc(b1-3)Gal(b1-4)GlcNAc(b1-3)Gal(b1-4)GlcNAc
# How it was run: as §1
# [20] = molecular target: Neu5Ac(a2-6)Gal(b1-4)GlcNAc(b1-3)Gal(b1-4)GlcNAc(b1-3)Gal(b1-4)GlcNAc(b1-2)Man(a1-3)[Neu5Ac(a2-6)Gal(b1-4)GlcNAc(b1-3)Gal(b1-4)GlcNAc(b1-3)Gal(b1-4)GlcNAc(b1-2)Man(a1-6)]GalNAc
# How it was run: as §1
# [21] = molecular target: Neu5Ac(a2-6)Gal(b1-4)GlcNAc(b1-3)GalNAc
# How it was run: as §1
# [22] = molecular target: Neu5Ac(a2-8)Neu5Ac(a2-3)[GalNAc(b1-4)]Gal(b1-4)Glc
# How it was run: as §1
# [23] = molecular target: Neu5Ac(a2-8)Neu5Ac(a2-8)Neu5Ac(a2-3)Gal(b1-4)Glc
# How it was run: as §1
# [24] = molecular target: Neu5Ac(a2-8)Neu5Gc(a2-3)Gal(b1-4)GlcNAc
# How it was run: as §1
# [25] = molecular target: Neu5Gc(a2-3)Gal(b1-3)[Fuc(a1-4)]GlcNAc
# How it was run: as §1
binder,measurement,setting,value
PX14343F-bfa-562-20-562 (Bacteroides fragilis) (protein) CDDFLDSFPQDTVTNENFWKSKEDADKVLVDIYASLLPKDAIFFDEAMSDNAYLVWDWWGGAQQVANGSYTTSGEIPTNRWNGSYEVIRKCWFLLEGIEKIEDISEQDKNKIIGETYFMLAYNYYVLTSYFGDVPLVTKTLAIPESKQLVRTPKAEVVDYAINKLKEAAVMLEGLSQEKGRVTADACRFLIARMYLYNGDYSNVLETVKLLEGKYQLYREGDTPYEDLFSGVAENSCEVILSVVCDKRVGEIYTSHGGNGIMLLKGITGEDPYRGVTPSGSLVDAYPMADGRLIHEAGSSYDPKKPYEGRDPRFYQSIVYPTGQIKYLDVETGTVKERLYDPEDPTTVPEHQYNYSQPSATGYMWNKYIDYSVYAMNSVWDCTNDIIVFRYADVLLMKAEALLQTKGESAKEEVCNLIDQLRDRCSCGRVHRENYNSKDELMELLKNERRIELANEGLRYMDLIRWKDAEKNTIVTGVGLTGQMYGAYMRKDGVGKDDKTVDVDNTPRRYIETRYFNASKGYLFPIPQKERDLNPNLTQNPNW,glycan array binding signal (z-score),GalNAc(a1-3)GalNAc,0.306
same,glycan array binding signal (z-score),[1],2.1
same,glycan array binding signal (z-score),[2],0.152
same,glycan array binding signal (z-score),Glc(a1-6)Glc(a1-6)Glc,-0.43
same,glycan array binding signal (z-score),GlcA(b1-3)Gal,-0.822
same,glycan array binding signal (z-score),[3],-0.489
same,glycan array binding signal (z-score),[4],1.87
same,glycan array binding signal (z-score),[5],1.72
same,glycan array binding signal (z-score),[6],0.546
same,glycan array binding signal (z-score),[7],0.486
same,glycan array binding signal (z-score),[8],-0.468
same,glycan array binding signal (z-score),[9],-0.59
same,glycan array binding signal (z-score),[10],-0.546
same,glycan array binding signal (z-score),[11],-0.506
same,glycan array binding signal (z-score),[12],1.15
same,glycan array binding signal (z-score),[13],-0.121
same,glycan array binding signal (z-score),[14],-0.957
same,glycan array binding signal (z-score),[15],1.61
same,glycan array binding signal (z-score),[16],-0.723
same,glycan array binding signal (z-score),[17],0.262
same,glycan array binding signal (z-score),[18],1.09
same,glycan array binding signal (z-score),[19],-0.047
same,glycan array binding signal (z-score),[20],2.16
same,glycan array binding signal (z-score),[21],-0.734
same,glycan array binding signal (z-score),[22],1.74
same,glycan array binding signal (z-score),[23],0.121
same,glycan array binding signal (z-score),[24],19.1
same,glycan array binding signal (z-score),[25],-0.055
